Measurements taken from the supplement of paper PMC12282887.
± gives the standard deviation of the averaged measurements.

What was measured:
Assay in all cases: promoter activity interaction Z-score (Lux/OD deviation from empty-vector control); higher = stronger promoter induction by the compound
[1] = tested on: E. coli BW25113 acrABp lux reporter
Summary of the method: (§1)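 E. coli BW25113, as wild type or one of three single-gene deletion strains, carried low-copy luxCDABE promoter reporters and grew in 40 µl LB Lennox in 384-well plates at 37°C, with OD600 and luminescence read every 30 min for 12 h. Each compound was run at four 1:2 dilutions in biological duplicates, integration spanned 0–8 h for wild type and 1–9 h for deletion strains, and wells under 10% of the median growth value were dropped. The score is the Z-transformed residual of growth-normalised luminescence fitted against a control.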

[2] = tested on: E. coli BW25113 marRABp lux reporter
Summary of the method: as §1

[3] = tested on: E. coli BW25113 micFp lux reporter
Summary of the method: as §1

[4] = tested on: E. coli BW25113 ompFp lux reporter
Summary of the method: as §1

[5] = tested on: E. coli BW25113 robp lux reporter
Summary of the method: as §1

[6] = tested on: E. coli BW25113 soxSp lux reporter
Summary of the method: as §1

[7] = tested on: E. coli BW25113 tolCp lux reporter
Summary of the method: as §1

[8] = 23.5 µg/ml, genetic background: wild type
[9] = 23.5 µg/ml, genetic background: ΔmarA
[10] = 23.5 µg/ml, genetic background: Δrob
[11] = 23.5 µg/ml, genetic background: ΔsoxS
[12] = 47.1 µg/ml, genetic background: wild type
[13] = 47.1 µg/ml, genetic background: ΔmarA
[14] = 47.1 µg/ml, genetic background: Δrob
[15] = 47.1 µg/ml, genetic background: ΔsoxS
[16] = 94.1 µg/ml, genetic background: wild type
[17] = 94.1 µg/ml, genetic background: ΔmarA
[18] = 94.1 µg/ml, genetic background: Δrob
[19] = 94.1 µg/ml, genetic background: ΔsoxS
[20] = 188.3 µg/ml, genetic background: wild type
[21] = 188.3 µg/ml, genetic background: ΔmarA
[22] = 188.3 µg/ml, genetic background: Δrob
[23] = 188.3 µg/ml, genetic background: ΔsoxS

C[C@H](CCC(=O)O)[C@H]1CC[C@H]2[C@@H]3CC[C@@H]4C[C@H](O)CC[C@]4(C)[C@H]3CC[C@]12C [Lithocholic acid]
promoter activity interaction Z-score [1, 8]: 0.128 ± 0.083 | promoter activity interaction Z-score [1, 9]: 1.34 ± 2.3 | promoter activity interaction Z-score [1, 10]: 0.0671 ± 0.095 | promoter activity interaction Z-score [1, 11]: -0.142 ± 0.031 | promoter activity interaction Z-score [1, 12]: 0.171 ± 0.17 | promoter activity interaction Z-score [1, 13]: 0.66 ± 0.77 | promoter activity interaction Z-score [1, 14]: 0.304 ± 0.021 | promoter activity interaction Z-score [1, 15]: -0.0227 ± 0.072 | promoter activity interaction Z-score [1, 16]: -0.00199 ± 0.34 | promoter activity interaction Z-score [1, 17]: 0.576 ± 0.88 | promoter activity interaction Z-score [1, 18]: -0.304 ± 0.19 | promoter activity interaction Z-score [1, 19]: -0.652 ± 0.55 | promoter activity interaction Z-score [1, 20]: -0.12 ± 0.18 | promoter activity interaction Z-score [1, 21]: 0.897 ± 2.2 | promoter activity interaction Z-score [1, 22]: -0.207 ± 0.095 | promoter activity interaction Z-score [1, 23]: -0.566 ± 1.5 | promoter activity interaction Z-score [2, 8]: 0.0125 ± 0.049 | promoter activity interaction Z-score [2, 9]: 0.215 ± 0.24 | promoter activity interaction Z-score [2, 10]: 0.171 ± 0.16 | promoter activity interaction Z-score [2, 11]: -0.00159 ± 0.033 | promoter activity interaction Z-score [2, 12]: 0.0767 ± 0.14 | promoter activity interaction Z-score [2, 13]: 0.199 ± 0.2 | promoter activity interaction Z-score [2, 14]: 0.159 ± 0.08 | promoter activity interaction Z-score [2, 15]: 0.29 ± 0.41 | promoter activity interaction Z-score [2, 16]: -0.14 ± 0.0041 | promoter activity interaction Z-score [2, 17]: -0.0736 ± 0.21 | promoter activity interaction Z-score [2, 18]: 0.0252 ± 0.008 | promoter activity interaction Z-score [2, 19]: -0.23 ± 0.21 | promoter activity interaction Z-score [2, 20]: -0.189 ± 0.024 | promoter activity interaction Z-score [2, 21]: 0.0134 ± 0.26 | promoter activity interaction Z-score [2, 22]: 0.123 ± 0.086 | promoter activity interaction Z-score [2, 23]: 0.0918 ± 0.55 | promoter activity interaction Z-score [3, 8]: -0.113 ± 0.26 | promoter activity interaction Z-score [3, 9]: 0.16 ± 0.35 | promoter activity interaction Z-score [3, 10]: 0.238 ± 0.17 | promoter activity interaction Z-score [3, 11]: -0.193 ± 0.12 | promoter activity interaction Z-score [3, 12]: 0.314 ± 0.66 | promoter activity interaction Z-score [3, 13]: 0.226 ± 0.41 | promoter activity interaction Z-score [3, 14]: 0.0535 ± 0.017 | promoter activity interaction Z-score [3, 15]: 0.243 ± 0.36 | promoter activity interaction Z-score [3, 16]: 0.275 ± 0.18 | promoter activity interaction Z-score [3, 17]: 0.187 ± 0.33 | promoter activity interaction Z-score [3, 18]: 0.0887 ± 0.27 | promoter activity interaction Z-score [3, 19]: -0.363 ± 0.17 | promoter activity interaction Z-score [3, 20]: -0.215 ± 0.76 | promoter activity interaction Z-score [3, 21]: 0.379 ± 0.47 | promoter activity interaction Z-score [3, 22]: -0.0294 ± 0.12 | promoter activity interaction Z-score [3, 23]: -0.253 ± 0.14 | promoter activity interaction Z-score [4, 8]: -0.331 ± 0.28 | promoter activity interaction Z-score [4, 9]: 0.388 ± 0.35 | promoter activity interaction Z-score [4, 10]: 0.233 ± 0.41 | promoter activity interaction Z-score [4, 11]: -0.266 ± 0.66 | promoter activity interaction Z-score [4, 12]: -0.361 ± 0.42 | promoter activity interaction Z-score [4, 13]: -0.326 ± 0.22 | promoter activity interaction Z-score [4, 14]: 0.512 ± 0.58 | promoter activity interaction Z-score [4, 15]: 0.0216 ± 0.97 | promoter activity interaction Z-score [4, 16]: -1.02 ± 0.35 | promoter activity interaction Z-score [4, 17]: -0.0279 ± 0.11 | promoter activity interaction Z-score [4, 18]: -0.2 ± 0.59 | promoter activity interaction Z-score [4, 19]: -1.15 ± 0.78 | promoter activity interaction Z-score [4, 20]: -0.885 ± 0.27 | promoter activity interaction Z-score [4, 21]: -0.942 ± 0.53 | promoter activity interaction Z-score [4, 22]: -0.571 ± 0.34 | promoter activity interaction Z-score [4, 23]: -0.828 ± 0.72 | promoter activity interaction Z-score [5, 8]: 0.566 ± 0.055 | promoter activity interaction Z-score [5, 9]: 1.44 ± 0.64 | promoter activity interaction Z-score [5, 10]: 0.487 ± 0.029 | promoter activity interaction Z-score [5, 11]: 0.99 ± 0.62 | promoter activity interaction Z-score [5, 12]: -0.0796 ± 0.041 | promoter activity interaction Z-score [5, 13]: 0.19 ± 0.14 | promoter activity interaction Z-score [5, 14]: 0.443 ± 0.039 | promoter activity interaction Z-score [5, 15]: 1.04 ± 0.47 | promoter activity interaction Z-score [5, 16]: -0.0166 ± 0.45 | promoter activity interaction Z-score [5, 17]: 1.08 ± 0.44 | promoter activity interaction Z-score [5, 18]: 0.223 ± 0.44 | promoter activity interaction Z-score [5, 19]: 0.195 ± 0.21 | promoter activity interaction Z-score [5, 20]: -0.492 ± 1.1 | promoter activity interaction Z-score [5, 21]: 0.59 ± 0.34 | promoter activity interaction Z-score [5, 22]: 0.0946 ± 0.17 | promoter activity interaction Z-score [5, 23]: 0.391 ± 0.17 | promoter activity interaction Z-score [6, 8]: 0.313 ± 0.3 | promoter activity interaction Z-score [6, 9]: -0.0502 ± 0.087 | promoter activity interaction Z-score [6, 10]: 0.0422 ± 0.029 | promoter activity interaction Z-score [6, 11]: 0.057 ± 0.13 | promoter activity interaction Z-score [6, 12]: -0.126 ± 0.1 | promoter activity interaction Z-score [6, 13]: -0.195 ± 0.067 | promoter activity interaction Z-score [6, 14]: 0.0214 ± 0.095 | promoter activity interaction Z-score [6, 15]: -0.0763 ± 0.36 | promoter activity interaction Z-score [6, 16]: -0.137 ± 0.33 | promoter activity interaction Z-score [6, 17]: -0.217 ± 0.014 | promoter activity interaction Z-score [6, 18]: -0.165 ± 0.32 | promoter activity interaction Z-score [6, 19]: -0.531 ± 0.61 | promoter activity interaction Z-score [6, 20]: -0.578 ± 0.011 | promoter activity interaction Z-score [6, 21]: -0.284 ± 0.089 | promoter activity interaction Z-score [6, 22]: -0.408 ± 0.33 | promoter activity interaction Z-score [6, 23]: -0.418 ± 0.97 | promoter activity interaction Z-score [7, 8]: 0.238 ± 0.82 | promoter activity interaction Z-score [7, 9]: 1.52 ± 0.56 | promoter activity interaction Z-score [7, 10]: 0.914 ± 0.84 | promoter activity interaction Z-score [7, 11]: 0.608 ± 1.3 | promoter activity interaction Z-score [7, 12]: -0.0238 ± 0.039 | promoter activity interaction Z-score [7, 13]: 0.952 ± 0.099 | promoter activity interaction Z-score [7, 14]: 1.24 ± 0.98 | promoter activity interaction Z-score [7, 15]: 1.3 ± 0.12 | promoter activity interaction Z-score [7, 16]: 0.429 ± 0.87 | promoter activity interaction Z-score [7, 17]: 1.04 ± 0.5 | promoter activity interaction Z-score [7, 18]: 0.552 ± 0.78 | promoter activity interaction Z-score [7, 19]: 0.284 ± 0.072 | promoter activity interaction Z-score [7, 20]: 0.995 ± 0.41 | promoter activity interaction Z-score [7, 21]: 0.554 ± 0.33 | promoter activity interaction Z-score [7, 22]: 0.54 ± 0.74 | promoter activity interaction Z-score [7, 23]: 0.774 ± 1.2
